# Only some compounds are listed: those with a hit (about 19% of all), similar ones and a draw of the others.
# Shiga inhibitor = blocks Shiga toxin action in Vero cells; Vero cells, Shiga toxin protein synthesis inhibition reporter; inhibition, % at 38.7 µM; 290,000 compounds, 9.2% hits; in the data active = inhibition mostly above about 28%, no sharp cut-off; inactive = mostly below about 43%
# AMA1-RON2 inh = AMA1-RON2 (P. falciparum) interaction inhibition; AlphaScreen AMA1-biotinylated RON2 peptide binding; Potency, µM (doses to about 58.2 µM), actives largely listed as inhibitors; 360,000 compounds, 0.2% hits; note: nearly all actives have a fitted effect of over 45% in size
#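 AMA1 (3D7) with his tag at 25 nM final met compounds first, then biotinylated RON2 peptide at 25 nM; detection used donor plus acceptor beads, 10 µg/mL apiece, read by AlphaScreen after 30 min at room temperature.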
# CHX counter = counter-screen hit for Shiga toxin inhibitors, cycloheximide | cell reporter, cycloheximide protein synthesis inhibition counterscreen | max response, % | 300,000 compounds, 12% hits | AID 2314; in the data active = max response mostly above about 13%, no sharp cut-off; inactive = mostly below about 14%; note: read at 38.3 µM for the half of the compounds with a filed dose
# Pf growth 96h = P. falciparum growth inhibition at 96 hours | Potency, µM (titrated, usually from 28.7 µM), usual class: inhibitors | 320,000 compounds, 6.9% hits | P. falciparum luciferase reporter growth, 96 h
#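 96 h incubation, 37 C, 5% CO2, of luciferase-reporter P. falciparum-infected RBCs (2% hematocrit, 0.05% parasitemia final) with test compounds; endpoint luminescence.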
# SARS PLP yeast = blocks SARS-CoV papain-like protease in a yeast assay | S. cerevisiae expressing SARS-CoV PLpro, growth rescue | Potency, µM (top dose mostly 32.9 µM), most hits filed as activators | 330,000 compounds, 0.19% hits; calls by dose curve; note: nearly all actives have a fitted effect of over 55% in size
# Pf growth 48h = P. falciparum growth inhibition at 48 hours (one generation); 310,000 compounds, 5.9% hits; P. falciparum luciferase growth in erythrocytes, 48 h; Potency, µM (highest dose often 28.7 µM), usual class: inhibitors
#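 Compounds are pin-transferred into medium, infected erythrocytes (2% hematocrit, 0.1% parasitemia final) are added, and plates sit one parasite generation at 37 C in 5% CO2. Detection reagent is then added and luminescence measured.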
# Numbers stand for hits; – = inactive; ? = inconclusive; · = not tested or not shown; + = active, no number; [ ] = dose if it differs, or a comment. Unless noted, calls come from the whole dose curve; as a rule, active = well fitted curve in the direction sought with a large enough effect; inconclusive = small, poorly fitted or top-dose-only effect, or another doubt; inactive = no such curve, though single readings can be large; an effect the other way counts as inactive or inconclusive.
SMILES,Shiga inhibitor,AMA1-RON2 inh,CHX counter,Pf growth 96h,SARS PLP yeast,Pf growth 48h
O=C(CC(=O)c1ccccc1)Nc1cc(C(F)(F)F)ccc1Cl,–,–,16,–,–,–
OC(CCCC(O)c1ccccc1)c1ccccc1 (configuration not stated),·,–,·,·,·,·
O=C(NCCCCNC(=O)c1ccc(F)cc1)c1ccc(F)cc1,–,–,–,2.6µM,–,–
CN1CCN(c2ccc(NC(=O)c3cc4ccccc4o3)cc2)CC1,–,–,33,–,–,–
CCOc1ccc(NC(=O)CN(C)S(=O)(=O)c2cccs2)cc1,–,–,–,–,–,–
Cc1nnsc1S(=O)c1ccc(Cl)c(Cl)c1 (configuration not stated),–,–,–,5.22µM,–,·
CC(O)CNc1nc2ccccc2n1CC(=O)N1CCN(Cc2ccccc2)CC1 (configuration not stated),–,–,–,–,–,–
CC(=O)OCC(=O)[C@@]1(O)CC[C@H]2[C@@H]3CCC4=CC(=O)C=C[C@]4(C)[C@H]3C(=O)C[C@@]21C,–,–,–,–,–,–
Nc1c(C(=O)c2ccccc2O)cnn1-c1ccc(S(=O)(=O)N2CCOCC2)cc1[N+](=O)[O-],–,·,–,–,–,–
CCn1cc(C(=O)NN)c(=O)c2cc(F)c(N3CCN(C)CC3)cc21,–,–,–,12µM,–,?
Cc1ccc(C2C(C(=O)c3sc(C)nc3C)=C(O)C(=O)N2CCN(C)C)o1 (configuration not stated),–,–,–,5.9µM,–,–
O/N=C(\c1ccccc1)C(O)c1ccccc1 (configuration not stated),–,–,–,–,–,–
COc1ccc(C(CNC(=O)CN2C(=O)NC3(CCCC3)C2=O)N(C)C)cc1 (configuration not stated),–,–,25,–,–,–
COc1ccc(C(CCN2CCCCC2)c2c(OC)cc(OC)c3c(-c4ccccc4)cc(=O)oc23)cc1 (configuration not stated),–,–,–,9.3µM,–,10µM
COc1ccc(-c2noc(CSc3nc(N)cc(=O)[nH]3)n2)cc1,–,–,8.0,–,–,–
Cn1cc(C(=O)c2ccccc2)cc1-c1nc2ccccc2n1C,–,–,13,?,–,–
CNC[C@@H]1Oc2ccc(NC(=O)Nc3cccc4ccccc34)cc2C(=O)N([C@@H](C)CO)C[C@@H]1C,·,·,·,·,–,·
CC1C(=O)O[C@@H]2C[C@@H](C)[C@@H]3CCC(=O)[C@@]3(C)[C@@H](O)[C@H]12 (some centres not stated),–,–,–,–,–,–
Cc1oc2cc(O)ccc2c(=O)c1Oc1ccc(F)cc1,–,–,–,–,–,–
O=C(CCCCCCCCCCCCC1CCCC1)Nc1ccc(S(=O)(=O)c2ccc(NC(=O)CCCCCCCCCCCCC3CCCC3)cc2)cc1,·,·,·,?,·,–
CC(C)(C)c1cc(CCC(=O)NN)cc(C(C)(C)C)c1O,–,–,–,–,–,?
O=C(N/N=C/c1ccc([N+](=O)[O-])o1)c1cn(-c2ccccc2)nc1-c1ccc(Cl)cc1,–,–,–,?,–,4.65µM
COc1ccc(-n2c(SCC(=O)N/N=C(\C)c3cccnc3)nc3ccccc3c2=O)cc1,–,–,–,?,–,–
O=C(NNC(=O)c1cc(-c2ccncc2)nc2ccccc12)Nc1ccc(F)cc1,–,–,–,–,–,?
COc1ccc(OC)c(C2Nc3ccccc3NC3=C2C(=O)CC(C)(C)C3)c1 (configuration not stated),–,–,19,4.1µM,–,–
SMILES,Shiga inhibitor,AMA1-RON2 inh,CHX counter,Pf growth 96h,SARS PLP yeast,Pf growth 48h
O=C(CCNS(=O)(=O)c1cccs1)N1CCc2ccccc2C1,86.3,–,28.7,·,–,–
O=C(Nc1scc(-c2ccccc2)c1C(=O)O)c1ccc(F)cc1,19.8,–,23.8,–,?,–
O=Cc1ccc(-c2cccc(C(=O)O)c2)o1,–,–,–,?,–,–
O=C(CSc1nc2c(c(=O)n1-c1ccc(Cl)cc1)SCC2)Nc1nccs1,–,–,–,–,–,5.2µM
CC1CN2C(c3ccc([N+](=O)[O-])cc3)=CSC2=N1 (configuration not stated),·,–,–,–,–,–
Fc1ccc(-c2nc3c(-c4ccccc4)cnn3cc2CCN2CCOCC2)cc1,–,–,–,?,–,–
O=C(Cc1cccs1)Nc1cccc(-c2nc3ccccc3o2)c1,–,–,–,?,–,–
CC(C)c1ccc(-c2c(C#N)c(N)nc(SCC(=O)N3CCCCCC3)c2C#N)cc1,–,–,–,5.2µM,–,·
CN1CCN(c2ccccc2NC(=O)c2cc3ccccc3o2)CC1,–,–,–,4.7µM,–,?
COc1ccc(-c2csc(NC(=S)NC(=O)c3ccco3)n2)cc1Br,–,–,–,?,–,–
COc1ccc([C@H]2CC(=O)C[C@@H](CCn3cc(C(C)C)nn3)O2)cc1,·,–,·,·,·,·
COc1ccc(N(C(=O)CNC(=O)c2ccco2)C(C(=O)NC2CCCC2)c2ccncc2)cc1 (configuration not stated),–,–,–,2.6µM,–,–
CCOc1cc(-n2cnnn2)c(OCC)cc1NC(=O)c1cnccn1,–,–,–,5.22µM,–,–
O=C(O)c1ccccc1C(=O)Nc1c(-c2ccccc2)nc2ccccn12,–,–,27.2,–,–,–
OC1COCOC1C(O)C1OCOCC1O (configuration not stated),·,–,·,·,·,·
Cc1c(N)cccc1-c1nc2ccccc2[nH]1,39,–,52,–,?,–
O=C(Nc1ccccc1F)NC1CCCCCCC1,98,–,57,–,–,–
CNc1cncc(-c2cccc(NS(C)(=O)=O)c2)n1,·,–,·,·,·,·
c1ccn2c(c1)nc1c2nc2ccccn21,–,–,–,?,–,–
CCN(CC1COc2ccccc2O1)C(=S)Nc1ccccc1 (configuration not stated),–,–,–,–,–,–
Cc1cc2c(cc(C(=O)NCc3cccnc3)n2Cc2ccc(Cl)cc2)o1,–,–,–,10.4µM,–,?
Cc1c(NC(=O)C(C)OC(=O)/C=C/c2ccc3c(c2)OCO3)c(=O)n(-c2ccccc2)n1C (configuration not stated),89,–,37,?,–,–
Cn1c2c(c3cc([N+](=O)[O-])ccc31)CCCC2,–,–,–,–,–,–
C(=N\Nc1nc2ccccc2s1)/c1ccccn1,–,–,–,–,–,–
Cc1cc(Cl)ccc1NC(=O)CN1CCN(C(=O)c2ccco2)CC1,–,–,–,–,–,10µM
COc1ccc(-n2c(COc3ccc(Cl)cc3)nnc2SCc2ccc(C#N)cc2)cc1,–,–,–,·,–,?
CC(=O)OCC(NC(=O)C1CCCN1C(=O)OC(C)(C)C)C1OC(n2cc(F)c(=O)[nH]c2=O)C(OC(C)=O)C1OC(C)=O (configuration not stated),–,·,–,·,·,·
O=[N+]([O-])c1ccc(N2CCN(C(=S)NC3CCCCC3)CC2)cc1,–,–,–,–,–,0.52µM
